A selection: hits, their analogues and other compounds. The true share with any hit is near 11%.
HEK293 tox = kills HEK 293 cells; HEK 293 viability, ATP luminescence (CellTiter-Glo), 48-72 h; Potency, µM (highest dose often 115 µM), most hits filed as inhibitors; 94,000 tested, 6.6% active; AID 1345083; further: nearly all actives have a fitted effect of over 60% in size
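HEK 293 seeded at 250 cells/well receive compound via pintool. After 48 or 72 hr at 37 degree Celsius, 5% CO2 and 95% humidity, CellTiter-Glo is dispensed and luminescence read following 10 min at room temperature.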
3T3 cytotox = cytotoxic compounds in NIH 3T3 cells; NIH 3T3 viability, CellTiter-Glo ATP luminescence, 48-72 h; Potency, µM (titrated, usually from 96.7 µM), most hits filed as inhibitors; 94,000 tested, 4.3% active; AID 1345082; further: nearly all actives have a fitted effect of over 55% in size
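Cells were seeded at 400 per well, treated with pin-transferred compound, and kept 48 or 72 hr at 37 °C before CellTiter-Glo addition and luminescence imaging of cellular ATP.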
NPR1 antag = antagonists of human natriuretic peptide receptor Npr1. AID 1347048. HEK293 hNpr1 GloSensor cGMP, ANP-stimulated luminescence. Potency, µM (doses to about 46.3 µM), usual class: inhibitors. P16066. 76,000 tested, 1.6% active; calls by dose curve; further: nearly all actives have a fitted effect of over 60% in size
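Compound pre-incubated 30 min at room temperature on GloSensor-loaded HEK293 cells stably carrying hNpr1 and the pGS-40F cGMP biosensor. Stimulation uses hNppA at 0.1 nM final; luminescence is taken at baseline and 20 min post-agonist.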
Luciferase inh = Photinus pyralis luciferase inhibition. P08659. purified P. pyralis luciferase, luminescence, biochemical. Potency, µM (top dose mostly 115 µM), hits mostly inhibitors. 76,000 tested, 2.5% active. AID 1347043; further: nearly all actives have a fitted effect of over 65% in size
Target sequence (P08659 whole entry, looked up): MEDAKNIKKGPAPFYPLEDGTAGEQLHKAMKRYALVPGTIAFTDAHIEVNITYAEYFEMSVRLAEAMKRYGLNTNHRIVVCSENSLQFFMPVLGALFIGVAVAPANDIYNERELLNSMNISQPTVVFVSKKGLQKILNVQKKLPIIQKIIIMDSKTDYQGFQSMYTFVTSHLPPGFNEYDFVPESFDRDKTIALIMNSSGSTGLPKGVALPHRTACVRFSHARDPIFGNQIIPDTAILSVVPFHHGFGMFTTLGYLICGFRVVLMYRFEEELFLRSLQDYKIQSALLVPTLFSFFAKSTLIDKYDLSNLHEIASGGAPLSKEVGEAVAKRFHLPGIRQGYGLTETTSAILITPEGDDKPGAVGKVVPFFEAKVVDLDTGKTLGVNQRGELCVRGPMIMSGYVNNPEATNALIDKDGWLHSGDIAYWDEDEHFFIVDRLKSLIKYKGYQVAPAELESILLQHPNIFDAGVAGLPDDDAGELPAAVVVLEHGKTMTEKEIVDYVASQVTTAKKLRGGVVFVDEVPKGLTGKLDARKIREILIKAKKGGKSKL
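Biochemical qHTS: compound (6-point titration) added to 10uM D-luciferin plus 10uM ATP in Tris acetate pH 7.5 buffer with Mg, Tween-20 and BSA, then purified enzyme at 10nM; light output imaged.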
Each line names hits and unclear results; the compound was inactive in the other large screens. Unless noted, the call rests on the fitted dose curve; in most records, active means well fitted curve in the direction sought with a large enough effect; inconclusive means small, poorly fitted or top-dose-only effect, or another doubt; inactive means no such curve, though single readings can be large; an effect the other way counts as inactive or inconclusive.

COc1ccccc1N1CCN(C(=O)Cn2cccc2-c2nc(-c3ccc(F)cc3)no2)CC1	HEK293 tox 40µM, 3T3 cytotox inconclusive
Cc1ccc(CN2C(=O)[C@@H]3C[C@@H](O)CN3C3(CN(Cc4cccc(F)c4)C3)C2=O)o1	none
Cc1cnc(-c2cccnc2)n1CC1CCN(S(=O)(=O)Cc2ccccc2)CC1	HEK293 tox inconclusive
CC(C)c1ccc(CN2CC[C@@H]3OCC(=O)N(Cc4ccccc4)[C@H]3CC2)cc1	HEK293 tox 31.6µM, 3T3 cytotox 35.5µM, NPR1 antag inconclusive
COc1ccccc1-c1ccc(C(=O)N2CCC(NC(=O)N(C)C)CC2)cc1	none (no result: NPR1 antag, Luciferase inh)
COC(=O)[C@@H]1Cc2c([nH]c3ccccc23)[C@H]2C[C@H](NCCNC(C)=O)C[C@@H](c3ccc(C(F)(F)F)cc3)N21	HEK293 tox 20µM, 3T3 cytotox 28µM
O=C(NCc1cccc(Cl)c1)c1ccc2oc(-c3ccncc3)nc2c1	HEK293 tox inconclusive (no result: NPR1 antag, Luciferase inh)
COc1cccc(NC(=O)Cn2c(C)ccc(NC(=O)Nc3ccc(C)cc3)c2=O)c1	HEK293 tox 79µM, 3T3 cytotox inconclusive, NPR1 antag inconclusive, Luciferase inh 1µM
COC[C@H]1C[C@H]2C[C@@H](Oc3ccccn3)[C@H](N(C)CCc3ccc(OC)c(OC)c3)[C@]2(O)CO1	3T3 cytotox inconclusive (no result: NPR1 antag, Luciferase inh)
COc1cc(OC)c(CNC(=O)c2c(C)noc2-c2ccc(OC(F)(F)F)cc2)c(OC)c1	HEK293 tox 40µM, 3T3 cytotox inconclusive
CCc1cccc2c(C(CC(=O)NCCOC)c3ccc(OC)cc3OC)c[nH]c12 (centres undefined)	HEK293 tox inconclusive
CC1=C[C@@H](CN2CCN(c3ncccn3)CC2)[C@H](C(C)C)C[C@H]1Cc1nnc(-c2cncn2C)o1	HEK293 tox 35µM, 3T3 cytotox inconclusive
O=C(c1cnc2n1CCN(CCc1ccccc1)CC2)N1CCC(c2ccccc2)CC1	HEK293 tox 79.4µM, 3T3 cytotox inconclusive, NPR1 antag inconclusive
CN1CCN(c2ccc(-c3nccc4c(=O)cc(N(C)c5ccccc5)oc34)cn2)CC1	HEK293 tox inconclusive, 3T3 cytotox inconclusive, Luciferase inh inconclusive
O=C(Cc1c[nH]c2ncc(-c3ccccc3)cc12)NC1CC1	HEK293 tox inconclusive, 3T3 cytotox 89µM, NPR1 antag inconclusive
Fc1cccc(CN2CCNc3cc(Nc4cccnc4)ncc3C2)c1	HEK293 tox inconclusive, 3T3 cytotox 31.6µM, Luciferase inh 35.5µM
O=C(c1cc(-c2ccsc2)c2nncn2n1)N1CCOCC1	3T3 cytotox inconclusive (no result: NPR1 antag, Luciferase inh)
CCN1CCN(CCNC(=O)c2cc(-c3ccc(Cl)cc3)cn2C)CC1	HEK293 tox 25.1µM, 3T3 cytotox inconclusive
COc1cc(CN(C)C(=O)c2c(C)noc2-c2cccc(F)c2)cc(OC)c1OC	HEK293 tox 45µM, 3T3 cytotox inconclusive
O=C(C1CCCN(C(=O)C2CC2)C1)N1CCC(N2Cc3cccn3C2=O)CC1 (centres undefined)	none (no result: NPR1 antag, Luciferase inh)
CC(C)(C)c1ccc(-c2cc(C[C@H]3CNCC[C@H]3CC(=O)NCCN3CCOCC3)no2)cc1	HEK293 tox 39.8µM, 3T3 cytotox 50.1µM
CC(=O)N1CCN(c2cc(-c3noc([C@@H]4CCCN4Cc4ccc(N(C)C)cc4)n3)ccn2)CC1	HEK293 tox 17.8µM
O=C(Nc1ccc(F)cc1)C1CN(S(=O)(=O)c2cccnc2)CC12CCCCC2 (centres undefined)	HEK293 tox inconclusive
Cc1nn(-c2ccccc2)c2c1C(C(C)C)N(C1CCN(C(=O)Nc3ccccc3)C1)C2=O (centres undefined)	3T3 cytotox inconclusive (no result: NPR1 antag, Luciferase inh)
Cc1nnc2ccc(N3CCCC(NC(=O)c4cccc(Cl)c4)C3)nn12 (centres undefined)	HEK293 tox 79.4µM, 3T3 cytotox inconclusive (no result: NPR1 antag, Luciferase inh)
COc1cccc(S(=O)(=O)N2CC(N(C3CCOCC3)S(C)(=O)=O)C2)c1	none
CC(C)CCN1C(=O)CC[C@]2(C(=O)N(C)Cc3ccccc3)CCCC[C@@H]12	HEK293 tox inconclusive, 3T3 cytotox inconclusive
Cc1cc(Cl)ccc1OCC(=O)N1CCC(c2n[nH]c(=O)n2-c2ccccc2)CC1	HEK293 tox inconclusive, 3T3 cytotox 40µM
COc1ccccc1CCN1CCC(CN(C)C(=O)CCc2ccccc2Cl)CC1	HEK293 tox inconclusive, 3T3 cytotox inconclusive
CNC(=O)c1cc(C)nc2onc(C3CCN(C(=O)C4CC4)C3)c12 (centres undefined)	none (no result: NPR1 antag, Luciferase inh)
Cc1cccc(-c2ccccc2C=O)c1	none (no result: NPR1 antag, Luciferase inh)
C=CCOC(=O)C1=C(C)N=C2SC=C(CC(=O)N3CCOCC3)N2C1c1ccc(C)cc1C (centres undefined)	HEK293 tox inconclusive, NPR1 antag inconclusive, Luciferase inh inconclusive
COc1ccccc1C(=O)Nc1ccc2c(c1)CN(Cc1ccc(F)cc1)C(=O)C(C)O2 (centres undefined)	HEK293 tox 35µM, 3T3 cytotox inconclusive
O=[S+]([O-])(Nc1ccccc1)c1ccc2c(c1)OCCN(Cc1ccc(F)cc1)C2	HEK293 tox 71µM, 3T3 cytotox 50µM, NPR1 antag inconclusive
COc1ccc(C2(C(=O)N3CCCC(CN4CCOCC4)CC3)CC2)cc1 (centres undefined)	none
COc1cc(C(=O)NC2CCCc3c2[nH]c2ccccc32)cc(OC)c1OC (centres undefined)	HEK293 tox inconclusive, 3T3 cytotox inconclusive
COc1ccc(Nc2cnc3ccc(-c4ccccc4)nn23)cc1OC	HEK293 tox 63µM, 3T3 cytotox inconclusive
Cc1ccc([S+](=O)([O-])N2CCC(C(=O)N3CCC(N4CCCC4=O)CC3)CC2)cc1	none (no result: NPR1 antag, Luciferase inh)
CC(=O)N1Cc2ccccc2CC2(CCCN(C)C2)C1 (centres undefined)	none (no result: NPR1 antag, Luciferase inh)
Cc1noc(-c2ccc(OC(F)(F)F)cc2)c1C(=O)NCCCc1ccccc1	HEK293 tox 70.8µM, 3T3 cytotox inconclusive
COc1ccc(-c2nc(C(C)C)nc3c2CCN(C(=O)c2ccc(C(F)(F)F)cc2)CC3)cc1	HEK293 tox 32µM, 3T3 cytotox 28µM
O=C(NC1CC1)C1CCCCN1Cc1ccc(-c2cccs2)cc1 (centres undefined)	HEK293 tox 44.7µM, 3T3 cytotox inconclusive (no result: NPR1 antag, Luciferase inh)
COc1cc(-c2cc(C)c3cccc(OC)c3n2)cc2c1OCCN(C(=O)CCN)C2	HEK293 tox inconclusive, 3T3 cytotox 89µM
Cc1ccc(C(=O)N2CCCC2C(=O)N2CCC(c3nc4ccncc4[nH]3)C2)cc1 (centres undefined)	none (no result: NPR1 antag, Luciferase inh)
O=C(Cc1c[nH]c2ncc(-c3cccnc3)cc12)NC1CCC1	HEK293 tox inconclusive, 3T3 cytotox 28µM
CC(C)[C@H](NC(=O)Cn1nc2c(cc1=O)CCCCC2)C(=O)O	Luciferase inh 22.4µM
COCc1ccc2c(c1)c(OC(C)(C)C(=O)N1CCN(CCO)CC1)nn2Cc1ccccc1	3T3 cytotox inconclusive
CN(C)c1cccc(C(=O)N2CCCN(c3cc(-c4ccccc4)[nH]n3)CC2)c1	HEK293 tox inconclusive, Luciferase inh inconclusive

Screening data (PubChem BioAssay)
